Experimental data from the supplement of paper PMC9694430.

How the values were obtained:
Experiment in all cases: thermal shift delta Tm vs DMSO control; higher = stronger stabilization (binding)
Conditions in all cases: 12.5 µM; protein concentration 2 µM
[1] = system: LOC_OS01G01410-cb001
Outline: (§1)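 Compounds dissolved in DMSO were added to purified rice kinase domain constructs, which had been expressed in E. coli, for differential scanning fluorimetry. Each well held 19.5 μl of 2 μM kinase in 100 mM potassium phosphate pH 7.5, 150 mM NaCl, 10% glycerol and 5 × SYPRO Orange. Fluorescence was followed from 25°C to 95°C at a rate of 0.05°C/s. Shifts in Boltzmann-fitted melting temperature are triplicate means relative to DMSO-only protein.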

[2] = system: LOC_OS01G02750-cb003
Outline: as §1

[3] = system: LOC_OS01G10900-cb004
Outline: as §1

[4] = system: LOC_OS01G13800-cb001
Outline: as §1

[5] = system: LOC_OS01G14860-cb001
Outline: as §1

[6] = system: LOC_OS01G21960-cb002
Outline: as §1

[7] = system: LOC_OS01G39600-cb002
Outline: as §1

[8] = system: LOC_OS01G48390-cb002
Outline: as §1

[9] = system: LOC_OS01G51400-cb002
Outline: as §1

[10] = system: T1, LOC_OS01G52050-cb004
T1 sequence (whole entry): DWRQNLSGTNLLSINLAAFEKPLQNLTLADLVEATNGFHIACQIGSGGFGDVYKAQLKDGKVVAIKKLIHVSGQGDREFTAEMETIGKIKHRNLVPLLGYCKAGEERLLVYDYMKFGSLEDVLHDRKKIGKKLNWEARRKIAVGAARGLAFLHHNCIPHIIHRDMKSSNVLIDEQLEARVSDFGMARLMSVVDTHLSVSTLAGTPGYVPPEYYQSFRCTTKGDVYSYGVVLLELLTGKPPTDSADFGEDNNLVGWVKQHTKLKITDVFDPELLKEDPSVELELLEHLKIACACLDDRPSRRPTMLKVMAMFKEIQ
Outline: as §1

[11] = system: LOC_OS01G57100-cb003
Outline: as §1

[12] = system: LOC_OS01G60330-cb001
Outline: as §1

[13] = system: LOC_OS01G60700-cb002
Outline: as §1

[14] = system: LOC_OS01G63280-cb003
Outline: as §1

[15] = system: LOC_OS01G67340-cb003
Outline: as §1

[16] = system: LOC_OS01G70970-cb002
Outline: as §1

[17] = system: LOC_OS02G07810-cb001
Outline: as §1

[18] = system: LOC_OS02G08530-cb003
Outline: as §1

[19] = system: LOC_OS02G14120-cb001
Outline: as §1

[20] = system: LOC_OS02G17970-cb001
Outline: as §1

| Compound | thermal shift delta Tm [1] | thermal shift delta Tm [2] | thermal shift delta Tm [3] | thermal shift delta Tm [4] | thermal shift delta Tm [5] | thermal shift delta Tm [6] | thermal shift delta Tm [7] | thermal shift delta Tm [8] | thermal shift delta Tm [9] | thermal shift delta Tm [10] | thermal shift delta Tm [11] | thermal shift delta Tm [12] | thermal shift delta Tm [13] | thermal shift delta Tm [14] | thermal shift delta Tm [15] | thermal shift delta Tm [16] | thermal shift delta Tm [17] | thermal shift delta Tm [18] | thermal shift delta Tm [19] | thermal shift delta Tm [20] |
| --- | --- | --- | --- | --- | --- | --- | --- | --- | --- | --- | --- | --- | --- | --- | --- | --- | --- | --- | --- | --- |
| CN1CCC(Nc2nc(Nc3ccc(Oc4ccccc4)cc3)c3c(=O)[nH]cc(Br)c3n2)CC1 | 1.56 °C | 2.82 °C | 0.27 °C | 0.59 °C | 2.99 °C | 2.71 °C | 0.76 °C | 2.51 °C | 0.72 °C | 4.93 °C | 1.9 °C | 3.13 °C | 1.69 °C | 0.86 °C | 1.7 °C | 3.58 °C | 0.79 °C | 3.25 °C | 3.98 °C | 0.52 °C |
| OCCn1cc(-c2cnc3nnn(Cc4ccc5ncccc5c4)c3n2)cn1 | 0.52 °C | 0.79 °C | -0.12 °C | -0.25 °C | 0.12 °C | 0.14 °C | 0.11 °C | 0.2 °C | 0.09 °C | 0.09 °C | 0.41 °C | 0.74 °C | 0.46 °C | 0.3 °C | -0.64 °C | 0.28 °C | 0.2 °C | 0.45 °C | -0.27 °C | 0.49 °C |
| CC(C)c1cnn2c(NCc3ccccc3)cc(NCCCCCCN)nc12 | 0.34 °C | 0.13 °C | 0.11 °C | -0.23 °C | 0.11 °C | 0.56 °C | -0.29 °C | 0.09 °C | -0.21 °C | 0.18 °C | 0.82 °C | 0.42 °C | 0.03 °C | 0.24 °C | -0.22 °C | 0.19 °C | 0.44 °C | 0.66 °C | -0.59 °C | 0.24 °C |
| CN1CCN(c2ccc(OC(F)(F)F)c(Nc3ncc4c(n3)-c3c(c(C(N)=O)nn3CCO)CC4)c2)CC1 | 0.81 °C | 1.85 °C | 0.67 °C | -0.54 °C | 0.5 °C | 0.64 °C | 0.04 °C | -0.15 °C | 0.17 °C | 1.03 °C | 1.21 °C | 0.44 °C | 0.52 °C | 0.63 °C | 0.36 °C | 0.12 °C | 0.04 °C | 1.25 °C | 1.17 °C | 0.51 °C |
| COc1cc2nccc(Oc3ccc(NC(=O)NC4CC4)c(Cl)c3)c2cc1C(N)=O [Lenvatinib (E7080)] | 1.14 °C | 1.17 °C | 0.52 °C | 0.29 °C | 0.28 °C | 0.62 °C | -0.02 °C | 0.47 °C | 0.04 °C | 0.33 °C | -0.21 °C | 1.52 °C | 1.38 °C | 0.36 °C | -0.21 °C | 0.67 °C | 0.65 °C | 1.11 °C | 0.02 °C | 0.27 °C |
